# Measurements taken from the supplement of paper PMC8728848.
# About 410 targets per protein were measured; listed, in parts, are those with the strongest signals and a random draw of the rest.
# Key:
# Assay in all cases: glycan array binding signal (z-score within array); higher = stronger binding
# Conditions in all cases: glycan notation: IUPAC condensed, linker removed
# Fuc(a1-2)Gal = target: Fuc(a1-2)Gal
# Procedure, shortened: (§1)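 The binding signal is a Z-score computed within each array. Data were drawn from 3228 arrays in the Consortium for Functional Glycomics database, restricted to those with a known protein sequence. Scores were averaged over arrays of the same protein sequence at different concentrations or buffers, and over linkers, and negative values can be taken as non-binding.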
# [1] = target: Fuc(a1-2)Gal(b1-4)GlcNAc(b1-2)Man(a1-3)[Fuc(a1-2)Gal(b1-4)GlcNAc(b1-2)Man(a1-6)]Man(b1-4)GlcNAc(b1-4)GlcNAc
# Procedure, shortened: as §1
# [2] = target: Fuc(a1-2)Gal(b1-4)GlcNAc6S
# Procedure, shortened: as §1
# [3] = target: Fuc(a1-2)[GalNAc(a1-3)]Gal
# Procedure, shortened: as §1
# [4] = target: Fuc(a1-2)[GalNAc(a1-3)]Gal(b1-3)GalNAc(b1-3)Gal(a1-4)Gal(b1-4)Glc
# Procedure, shortened: as §1
# [5] = target: Fuc(a1-2)[GalNAc(a1-3)]Gal(b1-4)GlcNAc(b1-2)Man(a1-3)[Fuc(a1-2)[GalNAc(a1-3)]Gal(b1-4)GlcNAc(b1-2)Man(a1-6)]Man(b1-4)GlcNAc(b1-4)GlcNAc
# Procedure, shortened: as §1
# [6] = target: Fuc(a1-3)[Gal(b1-4)]GlcNAc(b1-3)GalNAc
# Procedure, shortened: as §1
# [7] = target: Fuc(a1-3)[Gal(b1-4)]GlcNAc(b1-4)Gal(b1-4)[Fuc(a1-3)]GlcNAc(b1-4)Gal(b1-4)[Fuc(a1-3)]GlcNAc
# Procedure, shortened: as §1
# [8] = target: Fuc(a1-3)[GalNAc(b1-4)]GlcNAc
# Procedure, shortened: as §1
# [9] = target: Fuc(a1-3)[GalNAc(b1-4)]GlcNAc6S
# Procedure, shortened: as §1
# [10] = target: Gal(a1-4)Gal(b1-4)GlcNAc(b1-3)Gal(b1-4)Glc
# Procedure, shortened: as §1
# [11] = target: Gal(b1-4)GlcNAc(b1-2)Man(a1-6)[Man(a1-3)]Man(b1-4)GlcNAc(b1-4)GlcNAc
# Procedure, shortened: as §1
# [12] = target: Gal(b1-4)GlcNAc(b1-3)[Gal(b1-4)GlcNAc(b1-6)]GalNAc
# Procedure, shortened: as §1
# [13] = target: Gal(b1-4)GlcNAc(b1-6)Gal(b1-4)GlcNAc(b1-6)GalNAc
# Procedure, shortened: as §1
# GalNAc4S6S(b1-4)GlcNAc = target: GalNAc4S6S(b1-4)GlcNAc
# Procedure, shortened: as §1
# GalNAc6S(b1-4)GlcNAc = target: GalNAc6S(b1-4)GlcNAc
# Procedure, shortened: as §1
# [14] = target: GlcNAc(a1-3)Gal(b1-4)GlcNAc
# Procedure, shortened: as §1
# [15] = target: GlcNAc(a1-6)Gal(b1-4)GlcNAc
# Procedure, shortened: as §1
# [16] = target: GlcNAc(b1-2)Man(a1-3)[GlcNAc(b1-2)Man(a1-6)]Man(b1-4)GlcNAc(b1-4)[Fuc(a1-6)]GlcNAc
# Procedure, shortened: as §1
# [17] = target: GlcNAc(b1-3)Gal(b1-4)GlcNAc(b1-2)Man(a1-3)[GlcNAc(b1-3)Gal(b1-4)GlcNAc(b1-2)Man(a1-6)]Man(b1-4)GlcNAc(b1-4)[Fuc(a1-6)]GlcNAc
# Procedure, shortened: as §1
# [18] = target: GlcNAc(b1-3)Gal(b1-4)GlcNAc(b1-3)Gal(b1-4)GlcNAc(b1-3)Gal(b1-4)GlcNAc(b1-3)Gal(b1-4)GlcNAc(b1-2)[GlcNAc(b1-3)Gal(b1-4)GlcNAc(b1-3)Gal(b1-4)GlcNAc(b1-3)Gal(b1-4)GlcNAc(b1-3)Gal(b1-4)GlcNAc(b1-6)]Man(a1-6)[GlcNAc(b1-3)Gal(b1-4)GlcNAc(b1-3)Gal(b1-4)GlcNAc(b1-3)Gal(b1-4)GlcNAc(b1-3)Gal(b1-4)GlcNAc(b1-2)Man(a1-3)]Man(b1-4)GlcNAc(b1-4)[Fuc(a1-6)]GlcNAc
# Procedure, shortened: as §1
# [19] = target: GlcNAc(b1-3)Gal(b1-4)GlcNAc(b1-6)[GlcNAc(b1-3)]Gal(b1-4)GlcNAc
# Procedure, shortened: as §1
# [20] = target: GlcNAc(b1-3)[GlcNAc(b1-6)]GlcNAc(b1-4)GlcNAc
# Procedure, shortened: as §1
# GlcNAc(b1-4)GlcNAc = target: GlcNAc(b1-4)GlcNAc
# Procedure, shortened: as §1
# [21] = target: Man(a1-2)Man(a1-3)[Man(a1-6)]Man(a1-6)[Man(a1-2)Man(a1-3)]Man(b1-4)GlcNAc(b1-4)GlcNAc
# Procedure, shortened: as §1
# [22] = target: Man(a1-2)Man(a1-6)[Man(a1-3)]Man(a1-6)[Man(a1-2)Man(a1-2)Man(a1-3)]Man
# Procedure, shortened: as §1
# [23] = target: Man(a1-2)Man(a1-6)[Man(a1-3)]Man(a1-6)[Man(a1-2)Man(a1-2)Man(a1-3)]Man(b1-4)GlcNAc(b1-4)GlcNAc
# Procedure, shortened: as §1
# Man(a1-3)[Man(a1-6)]Man = target: Man(a1-3)[Man(a1-6)]Man
# Procedure, shortened: as §1
# [24] = target: Man(a1-3)[Man(a1-6)]Man(a1-6)[Man(a1-2)Man(a1-3)]Man(b1-4)GlcNAc(b1-4)GlcNAc
# Procedure, shortened: as §1
# [25] = target: Man(a1-3)[Man(a1-6)]Man(a1-6)[Man(a1-3)]Man
# Procedure, shortened: as §1
# [26] = target: Man(a1-3)[Man(a1-6)]Man(a1-6)[Man(a1-3)]Man(b1-4)GlcNAc(b1-4)GlcNAc
# Procedure, shortened: as §1
# [27] = target: Man(a1-3)[Man(a1-6)]Man(b1-4)GlcNAc(b1-4)GlcNAc
# Procedure, shortened: as §1
# [28] = target: Man(a1-3)[Man(a1-6)]Man(b1-4)GlcNAc(b1-4)[Fuc(a1-6)]GlcNAc
# Procedure, shortened: as §1
# Neu5Ac(a2-3)Gal = target: Neu5Ac(a2-3)Gal
# Procedure, shortened: as §1
# [29] = target: Neu5Ac(a2-3)Gal(b1-3)GalNAc(b1-4)[Neu5Ac(a2-3)]Gal(b1-4)Glc
# Procedure, shortened: as §1
# [30] = target: Neu5Ac(a2-3)Gal(b1-3)GlcNAc(b1-6)GalNAc
# Procedure, shortened: as §1
# [31] = target: Neu5Ac(a2-3)Gal(b1-4)GlcNAc(b1-2)[Neu5Ac(a2-3)Gal(b1-4)GlcNAc(b1-6)]Man(a1-6)[Neu5Ac(a2-3)Gal(b1-4)GlcNAc(b1-2)Man(a1-3)][GlcNAc(b1-4)]Man(b1-4)GlcNAc(b1-4)GlcNAc
# Procedure, shortened: as §1
# [32] = target: Neu5Ac(a2-3)Gal(b1-4)GlcNAc(b1-3)Gal(b1-4)GlcNAc(b1-3)[Neu5Ac(a2-3)Gal(b1-4)GlcNAc(b1-3)Gal(b1-4)GlcNAc(b1-6)]GalNAc
# Procedure, shortened: as §1
# [33] = target: Neu5Ac(a2-3)Gal(b1-4)[Fuc(a1-3)]GlcNAc(b1-3)Gal(b1-4)GlcNAc
# Procedure, shortened: as §1
# [34] = target: Neu5Ac(a2-3)Gal(b1-4)[Fuc(a1-3)]GlcNAc(b1-6)[Gal(b1-3)]GalNAc
# Procedure, shortened: as §1
# [35] = target: Neu5Ac(a2-3)[Neu5Ac(a2-6)]GalNAc
# Procedure, shortened: as §1
# [36] = target: Neu5Ac(a2-6)Gal(b1-4)GlcNAc(b1-2)Man(a1-3)[Man(a1-6)]Man(b1-4)GlcNAc(b1-4)GlcNAc
# Procedure, shortened: as §1
# [37] = target: Neu5Ac(a2-6)Gal(b1-4)GlcNAc(b1-2)Man(a1-6)[Man(a1-3)]Man(b1-4)GlcNAc(b1-4)GlcNAc
# Procedure, shortened: as §1
# [38] = target: Neu5Ac(a2-6)Gal(b1-4)GlcNAc(b1-3)Gal(b1-4)GlcNAc(b1-2)Man(a1-3)[Neu5Ac(a2-6)Gal(b1-4)GlcNAc(b1-3)Gal(b1-4)GlcNAc(b1-2)Man(a1-6)]GalNAc
# Procedure, shortened: as §1
# [39] = target: Neu5Ac(a2-6)Gal(b1-4)GlcNAc(b1-3)Gal(b1-4)GlcNAc(b1-3)Gal(b1-4)GlcNAc(b1-2)Man(a1-3)[Neu5Ac(a2-6)Gal(b1-4)GlcNAc(b1-3)Gal(b1-4)GlcNAc(b1-3)Gal(b1-4)GlcNAc(b1-2)Man(a1-6)]GalNAc
# Procedure, shortened: as §1
# [40] = target: Neu5Ac(a2-6)GalNAc(b1-4)GlcNAc
# Procedure, shortened: as §1
# [41] = target: Neu5Ac(a2-8)Neu5Ac(a2-8)Neu5Ac(a2-3)[Gal(b1-3)GalNAc(b1-4)]Gal(b1-4)Glc
# Procedure, shortened: as §1
# Neu5Ac(b2-6)GalNAc = target: Neu5Ac(b2-6)GalNAc
# Procedure, shortened: as §1
binder,measurement,setting,value
HHA (Hippeastrum hybrid) (protein) MQQDCNLVLYDVDKPIWASNTGGLARDCHLNMQSDGNLVVYAPRNQVIWASNTQGENGNYVCILQKDRNVVIYGTARWATGTNIHGAGIVGVPGSAPQNTTAEMIKLVRKYLITK,glycan array binding signal (z-score),Fuc(a1-2)Gal,-0.215
same,glycan array binding signal (z-score),[1],0.036
same,glycan array binding signal (z-score),[2],-0.207
same,glycan array binding signal (z-score),[3],-0.21
same,glycan array binding signal (z-score),[4],-0.213
same,glycan array binding signal (z-score),[5],-0.159
same,glycan array binding signal (z-score),[6],-0.17
same,glycan array binding signal (z-score),[7],-0.255
same,glycan array binding signal (z-score),[8],-0.196
same,glycan array binding signal (z-score),[9],-0.214
same,glycan array binding signal (z-score),[10],-0.203
same,glycan array binding signal (z-score),[11],3.97
same,glycan array binding signal (z-score),[12],-0.247
same,glycan array binding signal (z-score),[13],-0.191
same,glycan array binding signal (z-score),GalNAc4S6S(b1-4)GlcNAc,-0.218
same,glycan array binding signal (z-score),GalNAc6S(b1-4)GlcNAc,-0.209
same,glycan array binding signal (z-score),[14],-0.2
same,glycan array binding signal (z-score),[15],-0.203
same,glycan array binding signal (z-score),[16],-0.168
same,glycan array binding signal (z-score),[17],-0.147
same,glycan array binding signal (z-score),[18],-0.124
same,glycan array binding signal (z-score),[19],-0.185
same,glycan array binding signal (z-score),[20],-0.264
same,glycan array binding signal (z-score),GlcNAc(b1-4)GlcNAc,-0.211
same,glycan array binding signal (z-score),[21],3.35
same,glycan array binding signal (z-score),[22],2.72
same,glycan array binding signal (z-score),[23],3.81
same,glycan array binding signal (z-score),Man(a1-3)[Man(a1-6)]Man,5.62
same,glycan array binding signal (z-score),[24],5.57
same,glycan array binding signal (z-score),[25],5.35
same,glycan array binding signal (z-score),[26],5.15
same,glycan array binding signal (z-score),[27],8.3
same,glycan array binding signal (z-score),[28],6.07
same,glycan array binding signal (z-score),Neu5Ac(a2-3)Gal,-0.214
same,glycan array binding signal (z-score),[29],-0.218
same,glycan array binding signal (z-score),[30],-0.216
same,glycan array binding signal (z-score),[31],-0.221
same,glycan array binding signal (z-score),[32],-0.187
same,glycan array binding signal (z-score),[33],-0.211
same,glycan array binding signal (z-score),[34],-0.179
same,glycan array binding signal (z-score),[35],-0.215
same,glycan array binding signal (z-score),[36],0.002
same,glycan array binding signal (z-score),[37],3.55
same,glycan array binding signal (z-score),[38],-0.165
same,glycan array binding signal (z-score),[39],-0.107
same,glycan array binding signal (z-score),[40],-0.222
same,glycan array binding signal (z-score),[41],-0.177
same,glycan array binding signal (z-score),Neu5Ac(b2-6)GalNAc,-0.213
